Hits are enriched below; roughly 0.78% of the tested compounds scored in any of these assays.
CCT modulator – changes cytosolic chaperonin activity | purified chaperonin ATPase assay, HTRF ADP detection, 30 min | activity change, % (concentration not given with the values), hits read low | 360,000 tested, 0.3% active | AID 651819; in the data active means activity change below about -30%; further: on the % scale 0 is the no-effect control and ±100 the full control effect
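Enzyme 40 or 20 nM (batch-dependent) in Tris pH 7.4/KCl/MgCl2/DTT; cpd 76 uM single point; ATP 10 uM; 30 min 37 °C; Transcreener ADP HTRF detection, 30 min RT; ratio 665/615.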
Tb PGK inh – blocks T. brucei phosphoglycerate kinase; PGK/GAPDH coupled, Kinase-Glo luminescence, 60 min; 380,000 tested, 0.043% active; Potency, µM (highest dose often 57.5 µM), without a hit: top-dose activity change, negative = inhibition, usual class: inhibitors; further: potency means the concentration at half of the fitted maximal effect; on the % scale 0 is the no-effect control and ±100 the full control effect; nearly all actives have a fitted effect of over 60% in size
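Luminescent ATP detection (Kinase-Glo Plus) follows a 60-minute room-temperature incubation, with wells lacking PGK as controls. Buffer: 100 mM TEA (pH 7.6), 5 mM MgCl2, 0.01% Tween-20. Coupling enzyme GAPDH (100 nM final) supplies unstable 1,3-BPG in-well.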
GLS inhibitor – glutaminase GLS (human) inhibition | O94925 | 410,000 tested, 0.21% active | Potency, µM (top dose mostly 45.5 µM), inactives show at the top dose activity change, negative = inhibition, actives largely listed as inhibitors | GLS enzymatic activity, qHTS titration; further: potency means the concentration at half of the fitted maximal effect; on the % scale 0 is the no-effect control and ±100 the full control effect
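Coupled fluorescence readout: glutamate oxidase/HRP/Amplex Red detect glutamate formed by hKGA from L-glutamine (1 mM solution added). Buffer 45 mM KH2PO4 pH 8.2, 0.02% Tween-20; reads at t0 and 30 min RT.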
PINK1 expr mod – changes PINK1 expression | Potency, µM (highest dose often 76.6 µM), without a hit: at the highest dose activation (PINK1 increase), actives largely listed as activators | 410,000 tested, 0.2% active | PINK1 immunofluorescence, high-content cytometry, 24 h | AID 624263; active means well fitted activation curve with a large enough effect; inconclusive means small, poorly fitted or top-dose-only effect; cell line not stated here; further: potency means the concentration at half of the fitted maximal effect; % of control where 0% means no effect; nearly all actives have a fitted effect of over 65% in size
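Fluorescence from anti-PINK1 antibody, together with nuclear and cell stains, was scanned on a laser-scanning cytometer. Before staining, stable-line cells were incubated 24 hours with compounds at 5 concentrations; primary antibody 12 h at 10 degrees C.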
PI4K2A inh – inhibitors of human PI4K2A | Q9BTU6 | purified PI4K2A, ADP-Glo luminescence, 1 h; hits give low values | activity change, negative = inhibition, % at 76.9 µM | 420,000 tested, 0.13% active; in the data active means activity change below about -50%; inconclusive means mostly about -30% to -49%;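 further: -100% = wells without enzyme as full effect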
Target sequence (Q9BTU6 whole entry, looked up): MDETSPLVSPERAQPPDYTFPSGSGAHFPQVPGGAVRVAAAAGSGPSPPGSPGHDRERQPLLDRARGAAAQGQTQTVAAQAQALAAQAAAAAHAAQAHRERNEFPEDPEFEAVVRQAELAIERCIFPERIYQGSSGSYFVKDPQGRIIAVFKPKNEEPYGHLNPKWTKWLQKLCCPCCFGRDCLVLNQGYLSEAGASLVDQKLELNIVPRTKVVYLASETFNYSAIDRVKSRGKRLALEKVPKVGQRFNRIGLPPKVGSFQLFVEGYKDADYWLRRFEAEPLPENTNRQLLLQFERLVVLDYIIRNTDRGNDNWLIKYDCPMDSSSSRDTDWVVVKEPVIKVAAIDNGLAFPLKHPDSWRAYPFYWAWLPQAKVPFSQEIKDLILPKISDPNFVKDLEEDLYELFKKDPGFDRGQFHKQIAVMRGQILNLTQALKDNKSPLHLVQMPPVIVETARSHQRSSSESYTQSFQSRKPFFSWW
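Compounds are screened against recombinant PI4K2A using PI as substrate and ATP, the latter dispensed at 300 microM. Reactions run one hour at ambient temperature before ADP-Glo detection; full inhibition defined by wells lacking enzyme.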
Numbers without * were called inactive; i = inactive; ? = inconclusive; · = no result given; [ ] = dose if it differs, or a comment. Unless noted, the call rests on the fitted dose curve; in most records, active means well fitted curve in the direction sought with a large enough effect; inconclusive means small, poorly fitted or top-dose-only effect, or another doubt; inactive means no such curve, though single readings can be large; an effect the other way counts as inactive or inconclusive.

SMILES	CCT modulator	Tb PGK inh	GLS inhibitor	PINK1 expr mod	PI4K2A inh
CC1CCN(S(=O)(=O)c2ccc3nc(Nc4cccc(F)c4)ccc3c2)CC1	·	6.3%	-1.5%	15.8µM*	2.4
O=C(CCCCCn1c(=S)[nH]c2ccc(N3CCOCC3)cc2c1=O)NCc1cccc(Cl)c1	-50.4*	1.8%	1.2%	9.4%	-2.8
Fc1c(F)c(C(F)(F)F)c(F)c(F)c1N/N=C\c1cccs1	-36.9*	-1.8%	-4.1%	-0.1%[38.3 µM]	-2.4
CC(C)=CC(=O)OCC(=O)Nc1ccccc1Cl	-54.4*	-8.9%	-6.7%	0.0%	-7.1
O=c1[nH]c(Nc2ccc(F)cc2)cc2ccccc12	-0.2	-16.9%	21.0%	-0.5%[38.3 µM]	-51.3*
O=C1CC(Sc2ncccn2)C(=O)N1c1ccccc1 (centres undefined)	1.1	3.0%	-11.6%	-1.1%	0.3
CC(C)(C)c1csc(NC(=O)c2ccccc2O)n1	-1.0	2.7%	3.3%	28.2µM*	-0.7
COc1cc(NS(=O)(=O)c2ccc(NC(=S)NC(=O)/C=C/c3ccco3)cc2)ncn1	-1.5	20µM*	?	7.7%	-6.8
Cc1ccc([C@H]2C[C@@H](n3cc(C4CC4)nn3)[C@H](O)CN2CC2CCCCC2)cc1	-73.8*	-4.0%	0.2%	1.1%	-6.5
Cc1[nH]cnc1C(=O)N/N=C/c1c(Cl)cccc1Cl	-2.4	?	-3.7%	2.2%	-68.9*
CCOc1cccc(CNCc2ccc(C(=O)O)cc2)c1	-70.4*	3.8%	-3.4%	2.4%	2.4
Cc1nc2cc(OC3(C)CCN(Cc4ccc(OC(F)(F)F)cc4)C3)ccc2s1 (centres undefined)	2.4	·	9.5%	44.7µM*	-0.1
N#CC(c1ccc(Cl)cc1)c1cccc(Cl)n1 (centres undefined)	-2.3	-4.9%	-6.2%	6.3%	-0.4
COc1cc(-c2cc(C)c3c(OC)ccc(OC)c3n2)cc2c1OCCN(C(=O)C(C)c1n[nH]c(=O)c3ccccc13)C2 (centres undefined)	·	·	·	0.9%	·
CCOc1ccc(NC(=O)N2CCC(C(=O)c3ccc(F)cc3)CC2)cc1	-2.0	-3.9%	1.4%	0.6%	3.0
Cc1[nH]c2ccccc2c1CCO	-30.8*	-4.1%	17.8%	-0.3%	-18.4
COC(=O)c1cc(CNC(=O)c2cccc(F)c2)cc(NC(=O)c2ccccc2OC)c1	·	·	·	-0.9%	·
O=C1OC2C(O)C(O)OC2C1O (centres undefined)	·	·	-3.2%	·	·
COc1ccc2nc(N3C(=O)C(O)=C(C(=O)c4ccco4)C3c3ccccc3OC)sc2c1 (centres undefined)	-1.2	-0.8%	?	10.8%	-0.3
Cc1cccc(CNC(=O)c2c3n(c(C)cc2=O)-c2ccccc2SC(c2sccc2C)C3)n1 (centres undefined)	·	·	·	0.1%	·
O=C(Cc1cccs1)N1CCN(S(=O)(=O)c2ccc(Cl)c(C(F)(F)F)c2)CC1	-68.7*	1.7%	13.7%	0.0%	-3.0
CCN1CCC[C@@H]1CNC(=O)c1cc(S(=O)(=O)CC)ccc1OC	·	·	-3.0%	·	·
Cc1cc(-c2ccnc(-n3ncc(C(=O)N(C)CC(O)c4ccccc4)c3C)n2)c(C)s1 (centres undefined)	·	·	·	-1.3%	·
COc1ccc(-n2c(-c3ccc(Cl)cc3)c[n+]3c2CCc2ccccc2-3)cc1	-1.4	-9.4%	16.1%	31.6µM*	-1.1
Cc1ccc(NS(=O)(=O)c2ccc(/C=C/C(=O)O)cc2)cc1Cl	0.3	-2.8%	5.1%	-1.4%	-0.6
SMILES	CCT modulator	Tb PGK inh	GLS inhibitor	PINK1 expr mod	PI4K2A inh
CC(=O)C12CCCCC1CC1[C@@H]3CC(C)C4=CC(=O)CC[C@]4(C)C3CC[C@@]12C (some centres undefined)	-0.1	7.1%	7.7%	15.8µM*	0.1
Cc1ccc(Cl)c(OCC(O)CNC(C)(C)C)c1 (centres undefined)	·	·	·	·	2.4
c1ccc(Cn2nnc3c(NCCN4CCOCC4)ncnc32)cc1	-0.3	0.8%	0.8%	2.2%[38.3 µM]	7.4
CN(NC(=O)c1ccccc1F)c1ccc([N+](=O)[O-])cn1	-43.0*	-12.8%	-28.3%	-0.3%	-6.3
O=C(O)c1cc(-c2ccc(/C=C3\NC(=O)N(c4ccccc4)C3=O)o2)ccc1Cl	-1.6	-25.3%	?	-0.7%	-6.3
O=C1CCCC(O)=C1N=Nc1ccc(C(=O)O)cc1	-0.1	?	11.2µM*	-0.7%	?
COc1ccc(C(=O)NCC(=O)OCc2c(Cl)cccc2Cl)cc1OC	-0.7	-1.7%	0.5%	1.7%	2.0
CCOC(=O)c1cc([N+](=O)[O-])sc1NC(=O)c1ccc(S(=O)(=O)N2CC3(C)CC2CC(C)(C)C3)cc1 (centres undefined)	-2.1	-11.3%	7.7%	2.51µM*	-4.3
Cc1ccc(S(=O)(=O)N2CCCC(C(=O)O)C2)s1 (centres undefined)	-93.9*	-2.4%	3.6%	3.9%	-11.3
O=C(NCc1nnc2n1CCN(Cc1cccc(Cl)c1)CC2)c1cccc(F)c1	·	·	·	2.5%	·
CN(C)S(=O)(=O)Oc1ccsc1C(=O)Nc1ccc(Cl)c(Cl)c1	0.5	-1.1%	-4.6%	4.2%	-1.1
Cc1oc(-c2ccc3c(c2)OCCO3)cc1C(=O)O	-1.5	?	0.0%	2.4%	-74.6*
COc1ccc(CCNC(=O)C/C(C)=N/NC(=O)C2CCCCC2)cc1OC	-59.6*	1.6%	1.2%	0.1%	25.6
COc1ccc(NC(=O)c2cc3cccc(OC)c3oc2=Nc2ccc(C(=O)O)cc2)cc1OC	1.5	0.3%	6.31µM*	5.4%	-0.6
Cc1ccc(/C=C2\SC(=S)N(CCCC(=O)Nc3cc(C)on3)C2=O)cc1	-0.6	-6.7%	13.4%	-0.8%	-1.8
COc1cc(/C=C/C(=O)OCC(=O)N2CCCc3ccccc32)ccc1O	0.5	6.8%	10µM*	0.1%	-5.2
O=C1c2cccnc2-c2ncccc21	0.0	-3.2%	7.4%	-2.6%	2.9
O=[N+]([O-])c1ccc(O)c(/C=N\N=C2c3ccccc3-c3ccccc32)c1	-1.2	-8.5%	14.3%	10µM*	2.2
O=C(Nc1cccc(C(F)(F)F)c1)c1csc(-c2ccncc2)n1	-3.1	-6.5%	-10.5%	-1.5%	1.4
Nc1ccc2c(c1)C(=O)c1cc(Cl)c(Cl)cc1-2	-1.6	-0.1%	-18.7%	3.7%	-5.3
COc1cc(/C=C/C(=O)C2C(=O)C=C(C)OC2=O)cc(OC)c1O (centres undefined)	0.5	-4.6%	22.6%	0.2%	-3.4
Cc1cccc(N(CC(=O)NC(C)C)C(=O)c2ccc(N3CCCC3)nc2)c1	-34.8*	-9.8%	18.5%	1.5%	0.8
Cc1ccc(-c2ccc(C(=O)NCc3ccccc3)o2)c2ccccc12	-0.3	-1.2%	-1.1%	0.3%	-4.6
COc1ccc(NC(=O)CSc2nc3ccc(Nc4nc(N5CCOCC5)nc(N5CCOCC5)n4)cc3s2)cc1	-74.8*	i	-0.2%	-1.2%	-4.7
CCOC(=O)c1ccc(NC(=O)Cn2nc(SC)c(S(=O)(=O)c3ccc(Cl)cc3)c2N)cc1	·	-4.8%	-1.0%	17.8µM*	1.7
CN(C(=O)C(C)(C)C)[C@H]1C[C@H]2c3[nH]c4ccccc4c3CCN2C(=O)[C@H]1CO	0.3	-2.2%	-4.0%	1.1%	-2.4
CCCc1cc(=O)n2[nH]c(C)c(-c3ccccc3)c2n1	-57.2*	i	18.7%	-1.1%	2.6

Source: PubChem BioAssay (National Center for Advancing Translational Sciences (NCATS))
